Results filed as inconclusive are left out. Calls of active or inactive are those of the source. Unless noted, calls follow the shape of the dose curve; as a rule, active = well fitted curve in the direction sought with a large enough effect; inconclusive = small, poorly fitted or top-dose-only effect, or another doubt; inactive = no such curve, though single readings can be large; an effect the other way counts as inactive or inconclusive.
Legend:
[1] = qHTS Assay for Identification of Small Molecule Antagonists for NFkB Signaling Pathway (AID 895; active = well fitted inhibition curve with a large enough effect in the signal ratio, with a control signal flat, not every such curve was filed as active; the % refers to the signal ratio)
Procedure, shortened: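 NFkB-bla ME-180 cervical carcinoma cells with beta-lactamase reporter under NFkB response element; compounds added, then TNF alpha at 10 pM final (EC50), 5 h at 37 C. LiveBLAzer substrate 2 h, room temperature; emission 460/530 nm at 405 nm excitation.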

[2] = qHTS Assay for Identification of Small Molecule Agonists for Thrombopoietin (TPO) Signaling Pathway (AID 917)
Procedure, shortened: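 Cell-based luciferase reporter screen. Mouse Ba/F3 line stably expressing human TPO receptor; IL-3 removed overnight before plating. Co-treatment with compound and EC50 TPO (26 pM), 24 hrs at 37 C, then luminescence.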

[3] = target: Muscarinic acetylcholine receptor M1 (Rattus norvegicus) (UniProt P08482); assay: qHTS Assay for Antagonists of Acetylcholine Muscarinic M1 Receptor: Kinetic Measurement of Intracellular Calcium Response (AID 943);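 also: Fluo-4 calcium signal as peak divided by basal fluorescence over 4 min; series mostly up to about 35 µM; nearly all actives have a fitted effect of over 75% in size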
Sequence of Muscarinic acetylcholine receptor M1 (Rattus norvegicus) (P08482 whole entry, looked up): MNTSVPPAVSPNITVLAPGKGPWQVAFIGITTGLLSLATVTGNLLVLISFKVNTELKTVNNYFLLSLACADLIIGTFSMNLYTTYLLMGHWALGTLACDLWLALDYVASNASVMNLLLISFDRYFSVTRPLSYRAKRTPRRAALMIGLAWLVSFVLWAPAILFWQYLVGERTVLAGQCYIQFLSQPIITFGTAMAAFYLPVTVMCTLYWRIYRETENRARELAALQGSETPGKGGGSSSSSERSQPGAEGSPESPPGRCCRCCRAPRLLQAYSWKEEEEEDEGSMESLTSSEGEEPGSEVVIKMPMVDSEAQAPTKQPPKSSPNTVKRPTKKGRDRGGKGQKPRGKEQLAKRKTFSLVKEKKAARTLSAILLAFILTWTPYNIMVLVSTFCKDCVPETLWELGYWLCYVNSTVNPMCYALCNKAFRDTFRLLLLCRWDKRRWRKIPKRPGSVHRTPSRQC
Procedure, shortened: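 Quantitative HTS in CHO-M1 (rat receptor) cells: 10 min compound exposure ahead of 100 nM carbachol, Fluo-4 fluorescence followed 4 min, value expressed as peak-to-basal ratio.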

[4] = target: Muscarinic acetylcholine receptor M1 (Rattus norvegicus) (UniProt P08482); assay: qHTS Assay for Antagonists of Acetylcholine Muscarinic M1 Receptor: Measurement of IP-One Response (AID 944); also: nearly all actives have a fitted effect of over 75% in size; also: potency is read from the fitted curve at half-maximal effect
Procedure, shortened: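 Antagonism was measured as loss of carbachol-driven (EC80) IP1 accumulation in CHO cells carrying rat M1, using a homogeneous IP-One TR-FRET kit read at 620 and 665 nm.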

[5] = target: Pyruvate kinase (Leishmania mexicana) (UniProt Q27686); assay: qHTS Validation Assay for Inhibitors of Leishmania Mexicana Pyruvate Kinase (AID 945)
Procedure, shortened: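 Luminescent ATP detection (PKLight) after a 1 h room-temperature reaction of 0.2 nM LmPYK E451W mutant with 0.5 mM PEP and 0.1 mM ADP at pH 7.2. Activity is normalized to DMSO-only control wells.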

[6] = target: Pyruvate kinase PKM (Homo sapiens) (UniProt P14618); assay: qHTS Assay for Activators of Human Muscle Pyruvate Kinase (AID 954; active = well fitted curve in the direction sought with a large enough effect, not every such curve was filed as active)
Sequence of Pyruvate kinase PKM (Homo sapiens) (P14618 whole entry, looked up): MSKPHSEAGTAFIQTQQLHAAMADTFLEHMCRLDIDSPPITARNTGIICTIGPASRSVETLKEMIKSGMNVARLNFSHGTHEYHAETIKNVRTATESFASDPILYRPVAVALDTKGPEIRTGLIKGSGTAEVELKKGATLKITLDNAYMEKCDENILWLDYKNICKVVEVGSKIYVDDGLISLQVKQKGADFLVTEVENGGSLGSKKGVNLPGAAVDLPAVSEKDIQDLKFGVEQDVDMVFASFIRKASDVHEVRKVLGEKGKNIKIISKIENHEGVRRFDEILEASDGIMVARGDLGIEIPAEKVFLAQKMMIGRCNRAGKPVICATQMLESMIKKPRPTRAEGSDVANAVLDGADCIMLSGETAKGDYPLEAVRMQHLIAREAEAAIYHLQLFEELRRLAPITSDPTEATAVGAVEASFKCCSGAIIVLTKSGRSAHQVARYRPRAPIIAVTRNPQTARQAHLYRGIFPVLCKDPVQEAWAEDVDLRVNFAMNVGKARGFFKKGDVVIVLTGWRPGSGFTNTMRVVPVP
Procedure, shortened: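 Screening used highly purified human pyruvate kinase M2 under submaximal activity, with PEP at its Km and ADP below Km. After an hour at room temperature, ATP was read by luciferase luminescence.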

[7] = Confirmation and Secondary Assay for Modulators of Hemoglobin Beta Chain Splicing at IVS2 654 locus (AID 910)
Procedure, shortened: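 HeLa cells stably carrying EGFP interrupted by mutant beta-globin IVS2-654 intron (CMV-driven) were treated with compound for 2 days at 37C; corrected splicing was scored as total peak GFP intensity per well (488 nm excitation, 500-520 nm emission).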

[8] = Cell Viability - LYMP2-001 (AID 921);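 also: cells exposed to compound for 24 h at 37 °C; nearly all actives have a fitted effect of over 70% in size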; also: potency is read from the fitted curve at half-maximal effect
Procedure, shortened: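 Steps: seed 2500 lymphoblastoid cells/well; 5 hr, 37 C; add compound; 24 hr, 37 C; CellTiter-Glo reagent, 30 min room temperature; read luminescence. Concentration-response modeled by Hill equation for AC50.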

[9] = Confirmation and Secondary Assay for Modulators of Hemoglobin Beta Chain Splicing at IVS2 705 locus (AID 930);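 also: HeLa cells stably expressing the EGFP-705 splicing reporter; GFP fluorescence per well restored by corrected splicing of the IVS2-705 intron in EGFP; series mostly up to about 46 µM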
Procedure, shortened: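 Read-out: total peak GFP fluorescence per well (488 nm excitation, 500-520 nm emission) by laser-scanning cytometry. Cells: HeLa EGFP-705 splicing reporter, 2 days compound exposure in Optimem/2% FCS.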

[10] = MultiTox-Fluor Cytotoxicity Assay - LYMP1-001 - Dead Cells (AID 946); also: potency is read from the fitted curve at half-maximal effect
Procedure, shortened: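 In this qHTS, 15 uM tetraoctylammonium bromide defined 100% and DMSO defined basal activity. Lymphoblastoid cells (LYMP1-001, 2500 per well) received compound for 16 hr at 37 C before a fluorogenic dead-cell substrate readout at 485/520 nm.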

[11] = MultiTox-Fluor Cytotoxicity Assay - LYMP1-001 - Live Cells (AID 947); also: potency is read from the fitted curve at half-maximal effect
[12] = Cell Viability - LYMP1-002 - Assay at 16 hr (AID 948); also: potency is read from the fitted curve at half-maximal effect
Procedure, shortened: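 Seed 2500 LYMP1-002 cells per well in complete medium and hold 5 hr at 37 C. Add compound across a concentration series and incubate 16 hr at 37 C. Add CellTiter-Glo, wait 30 min at room temperature, read luminescence.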

[13] = MultiTox-Fluor Cytotoxicity Assay - LYMP1-002 - Live Cells (AID 955);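 also: cells exposed to compound for 16 hours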; also: potency is read from the fitted curve at half-maximal effect
Procedure, shortened: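 In this qHTS viability format, lymphoblastoid cells (LYMP1-002, human) received compound for 16 hr at 37 C. Fluorogenic GF-AFC cleavage by viable cells was detected at 405/510 nm after 1 h at room temperature.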

[14] = MultiTox-Fluor Cytotoxicity Assay - LYMP1-002 - Dead Cells (AID 960); also: nearly all actives have a fitted effect of over 60% in size; also: potency is read from the fitted curve at half-maximal effect
Procedure, shortened: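 Concentration-dependent increases in membrane-leaked protease activity are quantified in LYMP1-002 cells after 16 hr treatment; values are normalized against DMSO and tetraoctylammonium bromide (15 uM) controls and AC50 derived by Hill modeling.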

[15] = MultiTox-Fluor Cytotoxicity Assay - LYMP1-003 - Dead Cells (AID 961); also: nearly all actives have a fitted effect of over 70% in size; also: potency is read from the fitted curve at half-maximal effect
Procedure, shortened: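 Acute toxicity is scored as increased dead-cell protease activity in human lymphoblastoid LYMP1-003 cells after 16 h compound exposure in complete culture medium. Activity is normalized to DMSO basal and 15 uM tetraoctylammonium bromide as full response.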

[16] = MultiTox-Fluor Cytotoxicity Assay - LYMP1-003 - Live Cells (AID 962);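 also: cells exposed to compound for 16 hours at 37 °C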; also: potency is read from the fitted curve at half-maximal effect
Procedure, shortened: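 Human lymphoblastoid line LYMP1-003 in complete culture medium, treated 16 hr with titrated compounds. Viable cells quantified via cell-permeant GF-AFC substrate fluorescence; AC50 derived by Hill fitting.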

[17] = target: Cytochrome P450 2C19 (Homo sapiens) (UniProt P33261); assay: qHTS Assay for Inhibitors and Substrates of Cytochrome P450 2C19 (AID 899); also: nearly all actives have a fitted effect of over 60% in size
Sequence of Cytochrome P450 2C19 (Homo sapiens) (P33261 whole entry, looked up): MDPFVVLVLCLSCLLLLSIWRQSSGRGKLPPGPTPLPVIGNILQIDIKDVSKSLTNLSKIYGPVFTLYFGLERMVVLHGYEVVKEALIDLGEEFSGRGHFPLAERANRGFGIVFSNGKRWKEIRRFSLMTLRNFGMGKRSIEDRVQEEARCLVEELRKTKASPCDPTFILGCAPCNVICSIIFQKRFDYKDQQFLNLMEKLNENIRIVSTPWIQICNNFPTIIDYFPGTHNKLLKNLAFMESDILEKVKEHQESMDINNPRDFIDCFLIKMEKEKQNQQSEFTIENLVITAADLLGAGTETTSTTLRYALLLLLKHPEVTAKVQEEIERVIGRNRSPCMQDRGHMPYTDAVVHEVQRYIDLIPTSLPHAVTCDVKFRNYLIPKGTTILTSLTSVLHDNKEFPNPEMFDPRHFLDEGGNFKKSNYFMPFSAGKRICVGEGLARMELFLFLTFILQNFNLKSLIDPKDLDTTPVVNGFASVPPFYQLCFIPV
Procedure, shortened: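 Human CYP2C19 (5nM) with Luciferin-H EGE at 10uM (its KM) in 50mM KPO4 was preincubated with compound for 10 min at 37C. NADPH regeneration started a 60 min 37C reaction. Luciferin was read by luminescence, normalized to 57uM ketoconazole.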

Measured: Potency

N[C@@H](Cc1cnc[nH]1)C(=O)O
inactive: [1] | [2] | [3] | [4] | [5] | [6]

O=c1ccc2ccccc2o1
not listed: [1] | [2] | [3] | [4] | [5] | [6] | [17]
inactive: all other assays above

COc1cc(-c2ccc(=O)[nH]n2)ccc1OC(F)F
inactive: [17] | [2] | [3] | [5]

COC1=CC(=O)C[C@@H](C)[C@]12Oc1c(Cl)c(OC)cc(OC)c1C2=O
inactive: [7] | [8] | [9] | [10] | [11] | [12] | [13] | [15] | [16]

CN1CCN(C(c2ccccc2)c2ccccc2)CC1
inactive: [7] | [9]

Oc1ccc(Cl)c2cccnc12
inactive: [7] | [9]

CC(Cc1cccc(C(F)(F)F)c1)NCCOC(=O)c1ccccc1 (stereo not drawn)
inactive: [7] | [9]

CCCCOc1ccc(C(=O)CCN2CCCCC2)cc1
inactive: [7] | [9]

CCCCOc1cc(C(=O)NCCN(CC)CC)c2ccccc2n1
inactive: [7] | [9]

CCC(=O)c1c(O)cc(O)cc1O
inactive: [7] | [9]

CC(C)(Oc1ccc(Cl)cc1)C(=O)O
inactive: [7] | [9]

CCOc1ccc2nc3cc(N)ccc3c(N)c2c1
inactive: [7] | [9]

CCCCCCCCCCCCCCCCOP(=O)([O-])OCC[N+](C)(C)C
inactive: [7] | [9]

COc1c2occc2c(OC)c2c(=O)cc(C)oc12
inactive: [7] | [9]

CC(C)(C)CC(C)(C)c1ccc(O)c(Cc2ccc(Cl)cc2Cl)c1
inactive: [7] | [9]

COc1ccc(OC)c(C(O)CNC(=O)CN)c1 (stereo not drawn)
inactive: [7] | [9]

CN1CCC(=C2c3ccccc3Sc3ccccc32)CC1
inactive: [7] | [9]

CCCCc1nc(Cl)c(CO)n1Cc1ccc(-c2ccccc2-c2nn[nH]n2)cc1
inactive: [7] | [9]

OC(CCN1CCCCC1)(c1ccccc1)c1ccccc1
inactive: [7] | [9]

O=C1OCCN1/N=C/c1ccc([N+](=O)[O-])o1
inactive: [7] | [9]

CCN(CCCc1ccccc1)CCCc1ccccc1
inactive: [7] | [9]

CCCCOc1ccc(OCCCN2CCOCC2)cc1
inactive: [7] | [9]

COc1ccc(CCN2CCC(Nc3nc4ccccc4n3Cc3ccc(F)cc3)CC2)cc1
inactive: [7] | [9]

Cc1ccc(C(=O)C(C)CN2CCCCC2)cc1 (stereo not drawn)
inactive: [7] | [9]

CCN1CCN(c2cc3c(cc2F)c(=O)c(C(=O)O)cn3C2CC2)CC1
inactive: [7] | [9]

OCc1ccccc1O
inactive: [7] | [9]

CCN(CC)C(=O)N1CCN(C)CC1
inactive: [7] | [9]

O=C(OCC(O)CO)c1ccccc1Nc1ccnc2cc(Cl)ccc12 (stereo not drawn)
inactive: [7] | [9]

CN(C)CC/C=C1\c2ccccc2Sc2ccc(Cl)cc21
inactive: [7] | [9]

Oc1c(I)cc(I)c2cccnc12
inactive: [7] | [9]

CCOC(=O)n1ccn(C)c1=S
inactive: [7] | [9]

CCn1cc(C(=O)O)c(=O)c2cnc(N3CCCC3)nc21
inactive: [7] | [9]

CC(=O)N(O)CCCCCNC(=O)CCC(=O)N(O)CCCCCNC(=O)CCC(=O)N(O)CCCCCN
inactive: [7] | [9]

CCN(CCCCOC(=O)c1ccc(OC)c(OC)c1)C(C)Cc1ccc(OC)cc1 (stereo not drawn)
inactive: [7] | [9]

CCCC(=O)Nc1ccc(OCC(O)CNC(C)C)c(C(C)=O)c1 (stereo not drawn)
inactive: [7] | [9]

O=C1c2ccccc2C(=O)C1c1ccccc1
inactive: [7] | [9]

C[C@]12CC[C@@H]3c4ccc(O)cc4CC[C@H]3[C@@H]1CC[C@@H]2O
inactive: [2] | [5] | [10] | [11] | [12] | [6] | [13] | [15] | [16]

O=C1CCC(c2ccc(-n3ccnc3)cc2)=NN1
inactive: [2] | [3] | [4] | [5] | [6]

C[C@@H]1C(=O)NC2=Nc3cccc(Cl)c3CN21
inactive: [2] | [3] | [4] | [5] | [6]

CN(C(=O)CN(CCO)CC(=O)N(C)C(C)(C)Cc1ccccc1)C(C)(C)Cc1ccccc1
inactive: [7] | [9]

CN1CCC[C@@H]1c1cccnc1
inactive: [2] | [5] | [6]

CNCCC=C1c2ccccc2CCc2ccccc21
inactive: [7] | [9] | [5] | [6]

COc1cccc2c1C(=O)c1c(O)c3c(c(O)c1C2=O)C[C@@](O)(C(C)=O)C[C@@H]3O[C@H]1C[C@H](N)[C@H](O)[C@H](C)O1
active: [8] 1580 nM | [10] 501 nM | [11] 631 nM | [12] 794 nM | [13] 3980 nM | [14] 12600 nM | [15] 1000 nM | [16] 501 nM

CC(O)C(=O)O (stereo not drawn)
inactive: [8] | [10] | [11] | [12] | [13] | [14] | [15] | [16]

COc1cccc2c1C(=O)c1c(O)c3c(c(O)c1C2=O)C[C@@](O)(C(=O)CO)C[C@@H]3O[C@H]1C[C@H](N)[C@H](O)[C@H](C)O1
active: [8] 501 nM | [10] 2510 nM | [11] 1580 nM | [12] 3160 nM | [13] 5010 nM | [14] 3160 nM | [15] 6310 nM | [16] 794 nM

Oc1cc(O)c2c(c1)O[C@H](c1ccc(O)c(O)c1)[C@H](O)C2
inactive: [2] | [3] | [4] | [5] | [6]

COc1cc(NS(C)(=O)=O)ccc1Nc1c2ccccc2nc2ccccc12
inactive: [6]
active: [4] 10000 nM

CCCCC(CC)CN=C(N)NC(N)=NCCCCCCN=C(N)NC(N)=NCC(CC)CCCC (stereo not drawn)
inactive: [7] | [9]

CCOc1ccc(Cc2nccc3cc(OCC)c(OCC)cc23)cc1OCC
inactive: [7] | [9]

CC(=O)Nc1c(I)cc(I)c(C(=O)O)c1I
inactive: [7] | [9]

Reference: PubChem BioAssay (NCATS)
